Out of some 360,000 compounds screened, about 11,000 (3.1%) were called active. Roughly 2% stayed inconclusive and do not appear here. Cut-off read from the data, not from the text of the source: active = fluorescence intensity above about 16000; inconclusive = no clear call, values can overlap the other calls; inactive = below that. Many of the other results were omitted from the sample, so actives are more common in it than they were.

A short description of the experiment: counter-screen for toxin protease inhibitors: compound fluorescence, primary screen, artefact control for toxin protease inhibitor project, biochemical, multiplex microsphere, HTS (AID 624483). The settings on record: compound autofluorescence counterscreen, microsphere flow cytometry; hits give high values.
For `COc1ccc(C2CC(c3ccccc3)=NN2C(=O)COC(=O)COc2ccccc2)cc1` (centres undefined), the fluorescence intensity was 4620 (inactive).

As for `C=CCn1c(COc2ccccc2C)nnc1SCC(=O)O`, the fluorescence intensity is 2820 (inactive).

With `Cc1ccc(S(=O)(=O)N(C)C2(C)CCS(=O)(=O)C2)cc1` (centres undefined), the fluorescence intensity is 21400 (active).

Turning to `Cc1ccc(C(=O)O)cc1S(=O)(=O)NCC1CCCO1` (centres undefined), the fluorescence intensity is 8490 (inactive).

Turning to `CC(C)c1cc(C(N)=O)c(NC(=O)c2cccc(COc3ccc(Br)cc3)c2)s1`, the fluorescence intensity is 22100 (active).

Take `COC(=O)c1ccc(CNC(=O)C2CCC(=O)N(Cc3ccccn3)C2)cc1` (centres undefined): the fluorescence intensity was 4790 (inactive).

Take `O=C1CCCC2=C1C(c1cccs1)CC(=O)N2c1ccc(F)cc1` (centres undefined): the fluorescence intensity was 3220 (inactive).

Regarding `Cc1ccccc1-n1c(C)cc(/C=C2\NC(=O)NC2=O)c1C`, the fluorescence intensity is 17400 (active).

For the compound `CCOC(=O)C1CCN(C(=O)COc2cccc3ccccc23)CC1`, the fluorescence intensity is 5570 (inactive).

As to `Cc1[nH]c2ccccc2c1C(=O)CN1CCCC(C)C1` (centres undefined), the fluorescence intensity is 3780 (inactive).

For `COc1cc(NC(=O)c2ccc(CNc3c(N4CCCC4)c(=O)c3=O)cc2)cc(OC)c1OC`, the fluorescence intensity is 4980 (inactive).

For the compound `N=c1c2c3c(sc2ncn1CCCN1CCOCC1)CCCCC3`, the fluorescence intensity was 6250 (inactive).

On to `CCc1c(C)nc2ncnn2c1N1CCC(C(=O)NCc2ccc3c(c2)OCO3)CC1`, for which the fluorescence intensity is 20900 (active).

On to `O=C(CCC1CCCN(Cc2ccc(O)c(Cl)c2)C1)NCc1ccccc1F` (centres undefined), for which the fluorescence intensity was 4480 (inactive).

For `CC(=O)N(c1ccc2oc(=O)sc2c1)S(=O)(=O)c1ccc(C)cc1`, the fluorescence intensity was 3830 (inactive).

Regarding `COc1ccc(-c2cc(=O)oc3cc(OC(C)C(=O)Nc4ccc(CN5CCOCC5)cc4)ccc23)cc1` (centres undefined), the fluorescence intensity was 5340 (inactive).

Consider `Cc1nc2nc(SCC(=O)Nc3cccc(F)c3)[nH]c2cc1Br`, for which the fluorescence intensity was 5340 (inactive).

Take `Cc1ccc2nc(-c3ccccc3)c(CC3CCCCC3)n2c1`: the fluorescence intensity was 8550 (inactive).

For `COc1ccc(C(C)C)cc1-c1ccc2nncn2c1`, the fluorescence intensity is 3610 (inactive).

Turning to `CS(=O)(=O)N(CC(=O)Nc1ccc(F)cc1)C1CCCCC1`, the fluorescence intensity was 3860 (inactive).

In the case of `Cn1c(=O)[nH]c(=O)c2c1[nH]c(=S)n2Cc1ccccc1`, the fluorescence intensity was 5200 (inactive).

Turning to `COC(=O)c1ccc2nc(-c3cccc(Br)c3)c(Cc3ccc(OC)cc3C)n2c1`, the fluorescence intensity was 5220 (inactive).

For the compound `CCOc1nc(-c2ccc(OC)cc2)ccc1-c1noc(-c2cc(OC)c(OC)c(OC)c2)n1`, the fluorescence intensity was 20200 (active).

In the case of `C=CCc1cccc2cc(C(=O)NC3CCCC3)c(=O)oc12`, the fluorescence intensity is 2230 (inactive).

The values are drawn from PubChem BioAssay AID624483 (NMMLSC, 2012).
